The panel holds about 79,000 compounds, 15% with a hit somewhere; the sample as a whole holds those more often. A number with no mark means an inactive call. Activity calls are given as the source filed them. No stated cut-off is given here; in the data, active means growth inhibition above about 70%; inactive means the rest.
Tests used:
[1] = NCI Yeast Anticancer Drug Screen. Data for the rad50 strain (AID 155);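 further: 0% = growth of vehicle-only cultures of the same strain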; conditions: S. cerevisiae rad50 strain growth inhibition, stronger effect = higher value
How it was run: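 Vehicle-treated cultures provide the reference for the growth inhibition reported for compound-exposed, repair-deficient yeast.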

[2] = NCI Yeast Anticancer Drug Screen. Data for the mec2-1 strain (AID 157); conditions: S. cerevisiae mec2-1 strain, stronger effect = higher value
How it was run: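 Test agents were screened against the mec2-1 yeast strain, with defined DNA repair or cell cycle alteration. Growth was scored as inhibition against vehicle-only controls.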

[3] = NCI Yeast Anticancer Drug Screen. Data for the sgs1 mgt1 strain (AID 161);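 further: 0% = growth of cultures given vehicle only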; conditions: S. cerevisiae sgs1 mgt1 strain, stronger effect = higher value
How it was run: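 Test agents were incubated with a DNA-repair-mutant yeast strain. Growth was then read and compared against vehicle-treated controls.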

[4] = NCI Yeast Anticancer Drug Screen. Data for the cln2 rad14 strain (AID 165);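 further: 0% = growth equal to vehicle treated cultures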; conditions: S. cerevisiae cln2 rad14 strain, stronger effect = higher value
How it was run: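 Growth of compound-exposed yeast (cln2 rad14 genotype) measured and expressed as inhibition relative to vehicle.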

[5] = NCI Yeast Anticancer Drug Screen. Data for the bub3 strain (AID 167); conditions: S. cerevisiae bub3 mutant strain, stronger effect = higher value
How it was run: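 Mutant yeast screening strain plus compound; vehicle-treated cultures serve as the 0% inhibition reference.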

[6] = NCI Yeast Anticancer Drug Screen. Data for the mlh1 rad18 strain (AID 175); conditions: S. cerevisiae mlh1 rad18 strain growth inhibition, stronger effect = higher value
How it was run: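 In this whole-cell yeast screen, a strain with altered DNA damage repair is challenged with compound, and its growth is measured against matched vehicle-treated controls.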

[7] = at 5.0 µM (retest, dose inferred, filed as 0.5)
[8] = at 50.0 µM (retest, dose inferred, filed as 5.0)

CCOC(=O)C(=O)NNc1ccccc1
growth inhibition [1, 7]: 22% | growth inhibition [1, 8]: 89% (active) | growth inhibition ([1]; at 50.0 µM): 97.8% (active) | growth inhibition [2, 7]: 3% | growth inhibition [2, 8]: 82% (active) | growth inhibition ([2]; at 50.0 µM): 94.8% (active) | growth inhibition [3, 7]: 13% | growth inhibition [3, 8]: 61% | growth inhibition ([3]; at 50.0 µM): 98.7% (active) | growth inhibition [4, 7]: -1% | growth inhibition [4, 8]: 57% | growth inhibition ([4]; at 50.0 µM): 92.7% (active) | growth inhibition [5, 7]: 17% | growth inhibition [5, 8]: 96% (active) | growth inhibition ([5]; at 50.0 µM): 97.5% (active) | growth inhibition [6, 7]: 31% | growth inhibition [6, 8]: 95% (active) | growth inhibition ([6]; at 50.0 µM): 98.9% (active)

NC(Cc1ccccc1)c1ccc2cccc3c2c1CC3 (centres undefined)
growth inhibition [1, 7]: -5% | growth inhibition [1, 8]: 4% | growth inhibition ([1]; at 50.0 µM): 0.3% | growth inhibition [2, 7]: -5% | growth inhibition [2, 8]: 8% | growth inhibition ([2]; at 50.0 µM): 33.8% | growth inhibition [3, 7]: -2% | growth inhibition [3, 8]: 25% | growth inhibition ([3]; at 50.0 µM): 5.55% | growth inhibition [4, 7]: -6% | growth inhibition [4, 8]: -1% | growth inhibition ([4]; at 50.0 µM): -4.25% | growth inhibition [5, 7]: -2% | growth inhibition [5, 8]: 9% | growth inhibition ([5]; at 50.0 µM): 21.1% | growth inhibition [6, 7]: -2% | growth inhibition [6, 8]: 34% | growth inhibition ([6]; at 50.0 µM): 51.5%

CC12C(=O)N(CC(=O)O)C(=O)C1(C)C1c3ccccc3C2c2ccc3ccccc3c21 (centres undefined)
growth inhibition [1, 7]: 7% | growth inhibition [1, 8]: 97% (active) | growth inhibition ([1]; at 50.0 µM): 98.7% (active) | growth inhibition [2, 7]: 1% | growth inhibition [2, 8]: 98% (active) | growth inhibition ([2]; at 50.0 µM): 95.9% (active) | growth inhibition [3, 7]: 2% | growth inhibition [3, 8]: 98% (active) | growth inhibition ([3]; at 50.0 µM): 99% (active) | growth inhibition [4, 7]: -8% | growth inhibition [4, 8]: 99% (active) | growth inhibition ([4]; at 50.0 µM): 99% (active) | growth inhibition [5, 7]: 1% | growth inhibition [5, 8]: 96% (active) | growth inhibition ([5]; at 50.0 µM): 95.6% (active) | growth inhibition [6, 7]: 0% | growth inhibition [6, 8]: 98% (active) | growth inhibition ([6]; at 50.0 µM): 95.8% (active)

CCc1ccc(/C(C)=N/NC(N)=S)cc1
growth inhibition [1, 7]: -4% | growth inhibition [1, 8]: 89% (active) | growth inhibition ([1]; at 50.0 µM): 53.6% | growth inhibition [2, 7]: -4% | growth inhibition [2, 8]: 95% (active) | growth inhibition ([2]; at 50.0 µM): 19.9% | growth inhibition [3, 7]: 3% | growth inhibition [3, 8]: 91% (active) | growth inhibition ([3]; at 50.0 µM): 42.8% | growth inhibition [4, 7]: -18% | growth inhibition [4, 8]: 74% (active) | growth inhibition ([4]; at 50.0 µM): 54.8% | growth inhibition [5, 7]: -9% | growth inhibition [5, 8]: 92% (active) | growth inhibition ([5]; at 50.0 µM): 34.8% | growth inhibition [6, 7]: -2% | growth inhibition [6, 8]: 93% (active) | growth inhibition ([6]; at 50.0 µM): 74.5% (active)

Cc1ccc(O)c(C(C)c2ccccc2)c1 (centres undefined)
growth inhibition [1, 7]: 6% | growth inhibition [1, 8]: 97% (active) | growth inhibition ([1]; at 50.0 µM): 99.2% (active) | growth inhibition [2, 7]: -20% | growth inhibition [2, 8]: 99% (active) | growth inhibition ([2]; at 50.0 µM): 99.6% (active) | growth inhibition [3, 7]: -3% | growth inhibition [3, 8]: 97% (active) | growth inhibition ([3]; at 50.0 µM): 98.8% (active) | growth inhibition [4, 7]: -8% | growth inhibition [4, 8]: 96% (active) | growth inhibition ([4]; at 50.0 µM): 98.8% (active) | growth inhibition [5, 7]: 21% | growth inhibition [5, 8]: 98% (active) | growth inhibition ([5]; at 50.0 µM): 98.8% (active) | growth inhibition [6, 7]: 2% | growth inhibition [6, 8]: 98% (active) | growth inhibition ([6]; at 50.0 µM): 99.1% (active)

CC(C)C1=CC23CCC4C(C)(C(=O)O)CCCC4(C)C2CC1c1c(O)ccc(O)c13 (centres undefined)
growth inhibition [1, 7]: 30% | growth inhibition [1, 8]: 98% (active) | growth inhibition ([1]; at 50.0 µM): 99.3% (active) | growth inhibition [2, 7]: 75% (active) | growth inhibition [2, 8]: 100% (active) | growth inhibition ([2]; at 50.0 µM): 99.3% (active) | growth inhibition [3, 7]: 51% | growth inhibition [3, 8]: 99% (active) | growth inhibition ([3]; at 50.0 µM): 99.3% (active) | growth inhibition [4, 7]: 28% | growth inhibition [4, 8]: 98% (active) | growth inhibition ([4]; at 50.0 µM): 99.2% (active) | growth inhibition [5, 7]: 31% | growth inhibition [5, 8]: 99% (active) | growth inhibition ([5]; at 50.0 µM): 99.2% (active) | growth inhibition [6, 7]: 81% (active) | growth inhibition [6, 8]: 99% (active) | growth inhibition ([6]; at 50.0 µM): 99% (active)

CC1(c2ccccc2)Nc2ccccc2C1=Nc1ccccc1 (centres undefined)
growth inhibition [1, 7]: -1% | growth inhibition [1, 8]: 34% | growth inhibition ([1]; at 50.0 µM): 93.5% (active) | growth inhibition [2, 7]: -4% | growth inhibition [2, 8]: 30% | growth inhibition ([2]; at 50.0 µM): 97.7% (active) | growth inhibition [3, 7]: -3% | growth inhibition [3, 8]: 54% | growth inhibition ([3]; at 50.0 µM): 96.3% (active) | growth inhibition [4, 7]: -8% | growth inhibition [4, 8]: 75% (active) | growth inhibition ([4]; at 50.0 µM): 97.2% (active) | growth inhibition [5, 7]: -7% | growth inhibition [5, 8]: 77% (active) | growth inhibition ([5]; at 50.0 µM): 95.8% (active) | growth inhibition [6, 7]: -2% | growth inhibition [6, 8]: 86% (active) | growth inhibition ([6]; at 50.0 µM): 97.3% (active)

Fc1cccc(NC(=S)SCc2ccco2)c1
growth inhibition [1, 7]: 9% | growth inhibition [1, 8]: 84% (active) | growth inhibition ([1]; at 50.0 µM): 97.7% (active) | growth inhibition [2, 7]: -1% | growth inhibition [2, 8]: 93% (active) | growth inhibition ([2]; at 50.0 µM): 84.2% (active) | growth inhibition [3, 7]: 2% | growth inhibition [3, 8]: 80% (active) | growth inhibition ([3]; at 50.0 µM): 96% (active) | growth inhibition [4, 7]: -2% | growth inhibition [4, 8]: 45% | growth inhibition ([4]; at 50.0 µM): 61.2% | growth inhibition [5, 7]: -11% | growth inhibition [5, 8]: 61% | growth inhibition ([5]; at 50.0 µM): 82% (active) | growth inhibition [6, 7]: -1% | growth inhibition [6, 8]: 89% (active) | growth inhibition ([6]; at 50.0 µM): 97.2% (active)

Cc1ccc2c(c1)C1(SC(CC(=O)O)C(=O)N1c1ccc(Cl)cc1)C(=O)N2 (centres undefined)
growth inhibition [1, 7]: 4% | growth inhibition [1, 8]: 5% | growth inhibition ([1]; at 50.0 µM): 2.3% | growth inhibition [2, 7]: 0% | growth inhibition [2, 8]: -1% | growth inhibition ([2]; at 50.0 µM): 12.3% | growth inhibition [3, 7]: 1% | growth inhibition [3, 8]: -6% | growth inhibition ([3]; at 50.0 µM): -6.85% | growth inhibition [4, 7]: -1% | growth inhibition [4, 8]: -4% | growth inhibition ([4]; at 50.0 µM): -4.2% | growth inhibition [5, 7]: 1% | growth inhibition [5, 8]: 0% | growth inhibition ([5]; at 50.0 µM): -2.8% | growth inhibition [6, 7]: 0% | growth inhibition [6, 8]: -49% | growth inhibition ([6]; at 50.0 µM): 10.5%

CCCCCCCCCCCCOCC[N+](CCO)(CCO)Cc1ccccc1
growth inhibition [1, 7]: 99% (active) | growth inhibition [1, 8]: 99% (active) | growth inhibition ([1]; at 50.0 µM): 99.3% (active) | growth inhibition [2, 7]: 100% (active) | growth inhibition [2, 8]: 99% (active) | growth inhibition ([2]; at 50.0 µM): 99.5% (active) | growth inhibition [3, 7]: 99% (active) | growth inhibition [3, 8]: 99% (active) | growth inhibition ([3]; at 50.0 µM): 99.2% (active) | growth inhibition [4, 7]: 97% (active) | growth inhibition [4, 8]: 99% (active) | growth inhibition ([4]; at 50.0 µM): 98.4% (active) | growth inhibition [5, 7]: 97% (active) | growth inhibition [5, 8]: 99% (active) | growth inhibition ([5]; at 50.0 µM): 99% (active) | growth inhibition [6, 7]: 98% (active) | growth inhibition [6, 8]: 99% (active) | growth inhibition ([6]; at 50.0 µM): 99.3% (active)

CC1=C(C(=O)Nc2cccc(Cl)c2)C(c2ccccc2F)C(C(=O)Nc2cccc(Cl)c2)=C(C)N1
growth inhibition [1, 7]: 44% | growth inhibition [1, 8]: 44% | growth inhibition ([1]; at 50.0 µM): 71.3% (active) | growth inhibition [2, 7]: 49% | growth inhibition [2, 8]: 49% | growth inhibition ([2]; at 50.0 µM): 81.8% (active) | growth inhibition [3, 7]: 37% | growth inhibition [3, 8]: 37% | growth inhibition ([3]; at 50.0 µM): 86.2% (active) | growth inhibition [4, 7]: 36% | growth inhibition [4, 8]: 36% | growth inhibition ([4]; at 50.0 µM): 85.1% (active) | growth inhibition [5, 7]: 56% | growth inhibition [5, 8]: 56% | growth inhibition ([5]; at 50.0 µM): 86.8% (active) | growth inhibition [6, 7]: 62% | growth inhibition [6, 8]: 62% | growth inhibition ([6]; at 50.0 µM): 87.7% (active)

COc1cccc(C(c2cc3c(cc2O)OCO3)N2CCCC2)c1O (centres undefined)
growth inhibition [1, 7]: 0% | growth inhibition [1, 8]: 52% | growth inhibition ([1]; at 50.0 µM): 48.2% | growth inhibition [2, 7]: 1% | growth inhibition [2, 8]: 44% | growth inhibition ([2]; at 50.0 µM): 46.5% | growth inhibition [3, 7]: -5% | growth inhibition [3, 8]: 48% | growth inhibition ([3]; at 50.0 µM): 61.1% | growth inhibition [4, 7]: -6% | growth inhibition [4, 8]: 24% | growth inhibition ([4]; at 50.0 µM): 7.85% | growth inhibition [5, 7]: 6% | growth inhibition [5, 8]: 47% | growth inhibition ([5]; at 50.0 µM): 41.2% | growth inhibition [6, 7]: -1% | growth inhibition [6, 8]: 62% | growth inhibition ([6]; at 50.0 µM): 77% (active)

CCN(CC)CCCNc1c2c(Cl)cc(Cl)cc2nc2nc(=O)[nH]c(C)c12
growth inhibition [1, 7]: 9% | growth inhibition [1, 8]: 12% | growth inhibition ([1]; at 50.0 µM): 8.75% | growth inhibition [2, 7]: 8% | growth inhibition [2, 8]: 16% | growth inhibition ([2]; at 50.0 µM): 0.9% | growth inhibition [3, 7]: -28% | growth inhibition [3, 8]: 6% | growth inhibition ([3]; at 50.0 µM): 8.8% | growth inhibition [4, 7]: -13% | growth inhibition [4, 8]: 4% | growth inhibition ([4]; at 50.0 µM): 39% | growth inhibition [5, 7]: -19% | growth inhibition [5, 8]: 8% | growth inhibition ([5]; at 50.0 µM): 34.5% | growth inhibition [6, 7]: 7% | growth inhibition [6, 8]: 17% | growth inhibition ([6]; at 50.0 µM): 42.2%

— PubChem BioAssay (NCI)
